# Assay results taken from PubChem BioAssay (NCI).
# This is part of a sample that, as a whole, favours compounds with a hit. Of some 83,000 tested, about 20% had one in any assay.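 Cells were grown in 96-well plates and exposed to the test compound at a single concentration for 48 hours; results are reported as percent growth, with values below 10 considered active.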 Unmarked numbers belong to inactive results. Activity calls are given as the source filed them.
# Test system: PC-3 prostate
# Assay: NCI-60 one-dose screen, 48 h (100 = growth as untreated, 0 = no growth, -100 = all killed)
# Details: 10 µM unless noted
# Description: Growth inhibition of the PC-3 human tumor cell line is measured as a screen for anti-cancer activity. Cells are grown in 96 well plates and exposed to the test compound for 48 hours. Compounds are tested at a single concentration, which is 10^-5 M for most compounds. The reported endpoint is percent growth (GI% or GIPRCNT), where numbers from 0 - 100% represent growth inhibition, and numbers from -100% - 0 represent cell death. For example, a value of 40 represents 60% growth inhibition. A value of 0 means no net growth occurred over the course of the experiment. A value of -40 indicates 40% of cells at the beginning of the experiment died by the end of the experiment. A value of -100 means all cells are dead at the end of the experiment.
# NCI-60 Human Tumor Cell Lines Screen was performed using the standard one-dose NCI protocol, which is described in more detail at https://dtp.cancer.gov/discovery_development/nci-60/default.htm.
# Compounds with GIPRCNT values below 10 were considered active. Activity score was based on GIPRCNT using the following formula: […]
# Score is 0 for GIPRCNT values of 100 or above, 50 for GIPRCNT values of 0, and 100 for GIPRCNT values of -100.
row,Compound,growth
1,N#Cc1c(-c2ccc(Cl)cc2)nc(NN=Cc2ccc[nH]2)nc1N1CCOCC1,46.6%
2,CCCCCCCCCCOC(=O)c1nn(C(C)=O)c2cc(C)c(C)cc12,73.7%
3,Cc1cccc(N=Nc2cccc(C)c2)c1,104%
4,Cc1nc2sc(C(=O)Nc3cccc(Cl)c3C)c(N)c2cc1C(=O)/C=C/c1ccccc1,0.225% (active)
5,ClCCn1cnc2c(SCc3ccccc3)ncnc21,38.4%
6,O=C(N/N=C/c1ccc(Cl)cc1)c1ccc(NC(=O)c2ccccn2)cc1,79.8%
7,C=C(C)[C@@H]1CC[C@]2(C(=O)N3CCNCC3)CC[C@]3(C)[C@H](CC[C@@H]4[C@@](C)(CCC(=O)N5CCNCC5)[C@H](C(=C)C)CC[C@]43C)[C@@H]12,57.7%
8,COc1cc(/C=C/C(=O)c2cccc(-n3cc(-c4ccc(Cl)cc4)[nH]c3=O)c2)ccc1O,34.2%
9,N[C@@H]1CCC[C@H]1NCCCCN1C(=O)c2cccc3cc([N+](=O)[O-])cc(c23)C1=O,39%
10,O=c1cc(C(F)(F)F)c2cc(-c3cc4ccccc4c(=O)o3)c(O)cc2o1,68.5%
11,COc1cc2ncnc(Nc3ccc(F)c(Cl)c3)c2cc1OCC(=O)N1CCOCC1,94.3%
12,C[N+]1=C(/C=C/c2ccccc2Cl)C(C)(C)c2ccccc21,83.5%
13,CC(C)=CC(=O)N[C@H]1CC[C@]2(C)C3CC[C@]4(C)C(C(C)N(C)C)=CCC4C3CCC2[C@H]1O (stereo not given in full),37.7%
14,CCN(CC)CCOc1ccc(Nc2ncc3cc(-c4c(Cl)cccc4Cl)c(=O)n(CCOC)c3n2)cc1,60%
15,Cc1cc(O)c(=O)cc2c1C[C@H]1CC(C)(C)/C=C/C[C@]3(C)Oc4cc(=O)c(O)cc(C)c4C[C@H]3C[C@H](O)[C@@]1(C)O2,10.2%
16,CCOC(=O)c1c(NC(=O)c2ccccc2)sc2c3c(ccc12)OCN(C)C3,21.7%
17,COc1cc(-c2nccc3[nH]c(-c4cccc5[nH]ccc45)nc23)cc(OC)c1OC,11.8%
18,CCOC(=O)c1nnn(-c2no[n+]([O-])c2-c2ccc(OC)cc2)c1COc1cccc2cccnc12,34.2%
19,COC(=O)[C@]1(C)CCC[C@]2(C)[C@H]3C[C@@H]4[C@H]5[C@@H]6CC/C(=N\OCC/C(N)=N/O)[C@H]5[C@@]3(CC[C@H]21)CC4(C(C)C)O6,47.5%
20,COC(=O)c1c2c(c(C)[n+]([O-])c1C)C(=O)C(NCc1ccccc1)=CC2=O,8.92% (active)

row,Compound,growth
1,c1ccc2cc(Cn3cc(CSc4nc5ccccc5s4)nn3)ccc2c1,93.1%
2,O=C1C(Cl)=C(Nc2ccccc2)C(=O)c2ccccc21,39.7%
3,Cc1sc2nc(NCCN)[nH]c(=O)c2c1C,93.3%
4,CC(C)C1C2=C(NCCN1C(=O)c1ccncc1)C(C)(C)N(Cc1ccccc1)C2=O (stereo not given),96.1%
5,CS(=O)/C(C#N)=C\C=C\c1cccc(Cl)c1 (stereo not given),30.6%
6,CN(C)CCC(=O)C1CC1,99.2%
7,CCCCCCCCn1ccc2cc(NC(=O)CN=[N+]=[N-])ccc21,91.2%
8,O=C(OCc1ccc2c(Cl)cc(Cl)c(O)c2n1)N1CCN(C(=O)c2cc3ccccc3[nH]2)CC1,24.9%
9,N#Cc1ccccc1-c1ccc(CN2C(=O)S/C(=C\c3ccc(Br)cc3)C2=O)cc1,99.9%
10,Nc1cc(C(=O)O)cc(-n2c(O)c(C=C3N=c4ccccc4=N3)sc2=S)c1,92.4%
11,COc1ccc(Oc2ccc(/C=C/C(=O)c3ccc(OC)c(OC)c3)cc2)cc1,81.6%
12,Fc1cccc(CNc2c3ccccc3nc3ccccc23)c1,49%
13,CC1=C2CC/C(C)=C/CC[C@]3(C)O[C@H]3CC/C(C)=C/[C@H]2OC1,87.5%
14,Nc1c(Cl)cc(/C=C2\C=Cc3ccccc32)cc1Cl,90.6%
15,Cn1c(C#N)ccc1-c1ccc(F)c(NC(=O)c2ccc(F)cc2)c1,80.9%
16,Cc1nc2ccccc2c(/C=C/c2ccc(F)cc2)c1C(=O)/C=C/c1ccccc1,29.8%
17,CCOC(=O)c1ccc[nH]1,91.8%
18,COc1ccc(NC(=O)c2ccc(Nc3ncnc4c3cnn4-c3cccc(F)c3)cc2)cc1,96.3%
19,Cc1cc(=O)oc2cc(Oc3nc(Br)cn4c(Br)cnc34)ccc12,82.1%
20,CN(C)c1ccc(/C=N\NC(=O)c2ccc3nc(-c4ccc(Cl)cc4)[nH]c3c2)cc1,46.8%
